Consider nine compounds from PubChem BioAssay.

A short description of test [1]: small molecules captured by biotinylated probe aFSTL3 – biochemical, small-molecule microarray, fluorescence 635/667, stem cell growth factor project, primary screen (AID 1064).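 Note: measures binding of the biotinylated anti-FSTL3 antibody to printed compounds.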 To be noted: higher = more signal.
Test [2] is described as follows: binders from COS7 lysate, DM2A8 probe, primary screen, torsin A project, cell lysate, small-molecule microarray, fluorescence 635/667 (AID 1065). The settings on record: higher = more signal, COS7 lysate expressing mutant human TOR1A.
Test [3] can be described thus: small molecules captured by biotinylated probe aFGF2 – biochemical, small-molecule microarray, fluorescence 635/667, stem cell growth factor project, primary screen (AID 1067).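 Note: measures binding of biotinylated aFGF2 protein to printed compounds on slides; z-score merges feature fluorescence and signal-to-noise across triplicate slides.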 The settings on record: higher = more signal.
Test [4] is described as follows: small molecules captured by biotinylated probe aFGF10 – biochemical, small-molecule microarray, fluorescence 635/667, stem cell growth factor project, primary screen (AID 1071).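 Note: score merges 667 nm spot intensity and signal to noise from triplicate slides.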 The settings on record: higher = more signal.
Test [5] concerns the target Neurogenic locus notch homolog protein 2 (Homo sapiens) (UniProt Q04721). Description: small molecules binding Notch2 protein – biochemical, small-molecule microarray, 635 nm fluorescence, stem cell growth factors, primary screen (AID 1073). To be noted: higher = more signal.
For test [6], the target named is Pro-neuregulin-1, membrane-bound isoform (Homo sapiens) (UniProt Q02297). Description: small molecules binding neuregulin-1 protein – biochemical, small-molecule microarray, fluorescence 635/667, psychiatric disease protein project, primary screen (AID 1075).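 Note: score combines 667 nm spot fluorescence with signal to noise.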 The settings on record: NRG1 binding, 635 nm fluorescence, higher = more signal.
Test [7] has as its system Neuregulin-1 EGF-like domain. The test can be described thus: small molecules binding NRG1 EGF domain – biochemical, small-molecule microarray, 635 nm fluorescence, primary screen (AID 1081).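 Note: binding of the protein to compounds printed on small-molecule microarray slides.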 The settings on record: higher = more signal.
The nature of test [8]: FRG1 expression reporter modulators in myotubes – cell-based, C2C12 myotubes, firefly/Renilla luciferase, luminescence, FRG1 inhibition for FSHD, primary screen (AID 1084). The settings on record: FRG1 promoter luciferase, higher = more signal, called active from +8 up or from −8 down.
Test [9] in a line: small molecules captured by biotinylated probe aFST – biochemical, small-molecule microarray, fluorescence 635/667, stem cell growth factor project, primary screen (AID 1086).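 Note: score merges 667 nm fluorescence with signal-to-noise of each printed compound spot.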 The settings on record: higher = more signal.
Test [10] is described as follows: binders of probe aHhip on microarray, primary screen, stem cell growth factor project, biochemical, small-molecule microarray, fluorescence 635/667 (AID 1087).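 Note: score merges spot fluorescence at 667nm with spot signal to noise ratio.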 To be noted: higher = more signal.
In test [11] the test system is PRMT1 (protein arginine N-methyltransferase 1). Description: small molecules binding arginine methyltransferase PRMT1 – biochemical, small-molecule microarray, 635 nm fluorescence, primary screen (AID 1088).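 Note: binding of Prmt1 protein to compounds spotted on small-molecule microarray slides.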 The settings on record: higher = more signal.
A short description of test [12]: growth effects on S. cerevisiae YJM789 – YJM789 clinical isolate, OD600, 24 h, basal, primary screen (AID 1089).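 Note: growth of clinical yeast isolate S. cerevisiae YJM 789 seeded 1000 cells per well; test concentration not given here.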 To be noted: higher = more signal, called active from +8 up or from −8 down.
Test [13] can be described thus: S. pombe growth modifiers, basal conditions – strain 972, OD600, 24 h, no modulator, primary screen (AID 1090).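 Note: basal condition with compound alone and no growth modifier present; test concentration not given here.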 The settings on record: S. pombe 972 growth, higher = more signal, called active from +8 up or from −8 down.
The nature of test [14]: budding yeast growth modifiers under rapamycin – strain BY4716, OD600, 96 h, primary screen (AID 1091). Note: test concentration not given here. The settings on record: S. cerevisiae BY4716 + rapamycin, higher = more signal, called active from +8 up or from −8 down.
The target in test [15] is Torsin-1A-interacting protein 2 (Homo sapiens) (UniProt Q8NFQ8). Description: small molecules binding lysate-expressed LULL1 – cell lysate, human LULL1 lysate, 635/667 nm fluorescence, primary screen (AID 1092).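 Note: score merges per-feature 667 nm fluorescence with signal-to-noise.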 To be noted: small-molecule microarray, hLULL1 lysate binding, 635 nm fluorescence; higher = more signal.
A short description of test [16]: optical density change of DRC41 E. coli – strain DRC41, OD650, 24 h, E. coli filamentation project, primary screen (AID 1093).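 Note: MC1000 strain lacking acrAB efflux and sulA so SOS filamentation is blocked; test concentration not given here.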 The settings on record: E. coli DRC41 growth, higher = more signal, called active from +8 up or from −8 down.
A short description of test [17]: probe aLefty2 binding to arrayed compounds – biochemical, biotinylated probe, 635/667 nm fluorescence, primary screen (AID 1094).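 Note: score merges spot fluorescence near 667 nm with spot signal-to-noise ratio.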 To be noted: small-molecule microarray, higher = more signal.
Test [18] concerns Noggin (protein binding on small-molecule microarray). The test can be described thus: small molecules binding Noggin protein – biochemical, 635/667 nm fluorescence, primary screen (AID 1095).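 Note: score merges 667 nm feature fluorescence with signal to noise over triplicate slides.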 To be noted: 635 nm fluorescence, higher = more signal.
The target in test [19] is Neurogenic locus notch homolog protein 3 (Homo sapiens) (UniProt Q9UM47). The test can be described thus: small molecules binding NOTCH3 protein – biochemical, 635/667 nm fluorescence, primary screen (AID 1096). To be noted: small-molecule microarray, 635 nm fluorescence, higher = more signal.
A short description of test [20]: probe aEGFR binding to arrayed compounds – biochemical, biotinylated probe, 635/667 nm fluorescence, primary screen (AID 1097).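 Note: probe is a biotinylated anti-EGFR antibody binding compounds printed on slides; score combines fluorescence near 667 nm and signal to noise of each spot.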 The settings on record: small-molecule microarray, higher = more signal.

Calls of active or inactive are those of the source.

Sequence of Neurogenic locus notch homolog protein 2 (Homo sapiens) (Q04721 whole entry, looked up, canonical isoform): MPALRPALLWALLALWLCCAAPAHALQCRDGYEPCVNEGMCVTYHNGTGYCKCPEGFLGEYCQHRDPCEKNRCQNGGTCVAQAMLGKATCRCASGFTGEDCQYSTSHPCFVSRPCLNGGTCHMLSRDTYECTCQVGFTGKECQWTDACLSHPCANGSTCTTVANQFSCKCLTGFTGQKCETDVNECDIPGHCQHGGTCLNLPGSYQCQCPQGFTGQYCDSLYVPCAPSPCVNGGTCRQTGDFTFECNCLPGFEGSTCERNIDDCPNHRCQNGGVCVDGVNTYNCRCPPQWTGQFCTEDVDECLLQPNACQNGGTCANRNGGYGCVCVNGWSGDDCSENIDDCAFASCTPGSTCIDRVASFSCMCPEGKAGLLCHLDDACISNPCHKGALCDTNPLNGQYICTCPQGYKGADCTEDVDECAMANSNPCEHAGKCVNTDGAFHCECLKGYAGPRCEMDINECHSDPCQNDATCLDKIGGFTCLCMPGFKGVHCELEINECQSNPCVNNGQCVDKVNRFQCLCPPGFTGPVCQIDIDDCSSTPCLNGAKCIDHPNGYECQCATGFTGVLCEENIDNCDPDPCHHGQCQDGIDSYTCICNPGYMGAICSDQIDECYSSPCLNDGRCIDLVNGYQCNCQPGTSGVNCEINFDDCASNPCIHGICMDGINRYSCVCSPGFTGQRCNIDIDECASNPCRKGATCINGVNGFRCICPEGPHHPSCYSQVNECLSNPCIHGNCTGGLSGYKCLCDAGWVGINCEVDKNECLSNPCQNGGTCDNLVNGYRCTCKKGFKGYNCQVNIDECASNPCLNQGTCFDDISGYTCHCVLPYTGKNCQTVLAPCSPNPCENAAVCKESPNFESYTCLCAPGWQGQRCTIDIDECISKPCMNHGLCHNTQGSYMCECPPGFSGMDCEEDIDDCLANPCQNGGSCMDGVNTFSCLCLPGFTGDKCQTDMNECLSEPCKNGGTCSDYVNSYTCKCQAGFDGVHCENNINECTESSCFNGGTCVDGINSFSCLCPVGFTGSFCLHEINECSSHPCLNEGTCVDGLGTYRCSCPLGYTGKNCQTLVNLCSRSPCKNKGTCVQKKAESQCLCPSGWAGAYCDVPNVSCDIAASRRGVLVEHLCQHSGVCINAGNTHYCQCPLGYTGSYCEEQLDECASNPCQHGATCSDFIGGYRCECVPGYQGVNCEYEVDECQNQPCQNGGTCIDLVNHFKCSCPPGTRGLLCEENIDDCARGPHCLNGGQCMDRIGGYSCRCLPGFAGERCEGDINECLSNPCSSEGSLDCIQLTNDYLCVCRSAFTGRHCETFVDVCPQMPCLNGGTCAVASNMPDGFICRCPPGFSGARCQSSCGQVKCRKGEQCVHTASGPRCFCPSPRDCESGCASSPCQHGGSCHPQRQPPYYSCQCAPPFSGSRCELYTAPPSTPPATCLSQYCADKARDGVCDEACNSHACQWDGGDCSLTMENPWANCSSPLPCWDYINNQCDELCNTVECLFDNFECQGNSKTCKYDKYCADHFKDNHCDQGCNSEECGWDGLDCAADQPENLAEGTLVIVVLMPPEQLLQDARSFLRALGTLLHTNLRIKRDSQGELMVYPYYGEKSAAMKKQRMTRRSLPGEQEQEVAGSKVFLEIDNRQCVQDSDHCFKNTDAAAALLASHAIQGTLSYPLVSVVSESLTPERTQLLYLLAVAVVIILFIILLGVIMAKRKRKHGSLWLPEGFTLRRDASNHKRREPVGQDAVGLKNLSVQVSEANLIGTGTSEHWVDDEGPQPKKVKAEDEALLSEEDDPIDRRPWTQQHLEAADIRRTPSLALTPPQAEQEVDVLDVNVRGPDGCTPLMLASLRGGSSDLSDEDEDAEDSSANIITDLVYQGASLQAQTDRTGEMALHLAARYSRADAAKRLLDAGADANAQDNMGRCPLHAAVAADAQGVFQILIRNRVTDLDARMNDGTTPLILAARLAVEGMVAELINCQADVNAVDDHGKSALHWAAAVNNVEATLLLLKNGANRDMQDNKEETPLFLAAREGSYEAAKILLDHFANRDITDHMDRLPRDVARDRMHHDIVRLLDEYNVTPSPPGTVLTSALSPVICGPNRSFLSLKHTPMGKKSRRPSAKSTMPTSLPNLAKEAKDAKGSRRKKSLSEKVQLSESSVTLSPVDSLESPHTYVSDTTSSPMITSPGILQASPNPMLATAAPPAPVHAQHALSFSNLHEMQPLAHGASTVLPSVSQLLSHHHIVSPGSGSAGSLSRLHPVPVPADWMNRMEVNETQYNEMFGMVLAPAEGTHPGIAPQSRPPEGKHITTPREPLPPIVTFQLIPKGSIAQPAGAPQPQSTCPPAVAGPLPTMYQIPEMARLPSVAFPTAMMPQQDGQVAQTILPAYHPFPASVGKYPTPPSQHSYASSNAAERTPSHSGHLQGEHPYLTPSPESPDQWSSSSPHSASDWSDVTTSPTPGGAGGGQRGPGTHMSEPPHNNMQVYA
Sequence of Torsin-1A-interacting protein 2 (Homo sapiens) (Q8NFQ8 whole entry, looked up): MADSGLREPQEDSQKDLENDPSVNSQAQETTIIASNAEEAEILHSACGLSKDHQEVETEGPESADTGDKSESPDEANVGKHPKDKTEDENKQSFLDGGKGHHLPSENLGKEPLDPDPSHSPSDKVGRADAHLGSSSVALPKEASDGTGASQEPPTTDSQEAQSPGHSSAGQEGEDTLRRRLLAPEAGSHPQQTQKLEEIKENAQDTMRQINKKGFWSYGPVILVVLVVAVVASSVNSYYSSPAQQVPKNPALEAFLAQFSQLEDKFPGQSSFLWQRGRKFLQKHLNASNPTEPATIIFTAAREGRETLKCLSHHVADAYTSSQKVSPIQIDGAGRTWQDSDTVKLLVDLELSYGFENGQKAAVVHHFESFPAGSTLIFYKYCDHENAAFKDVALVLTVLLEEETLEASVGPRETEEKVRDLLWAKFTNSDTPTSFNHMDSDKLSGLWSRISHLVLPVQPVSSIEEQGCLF
Sequence of Pro-neuregulin-1, membrane-bound isoform (Homo sapiens) (Q02297 whole entry, looked up, the tested form may be a part, canonical isoform): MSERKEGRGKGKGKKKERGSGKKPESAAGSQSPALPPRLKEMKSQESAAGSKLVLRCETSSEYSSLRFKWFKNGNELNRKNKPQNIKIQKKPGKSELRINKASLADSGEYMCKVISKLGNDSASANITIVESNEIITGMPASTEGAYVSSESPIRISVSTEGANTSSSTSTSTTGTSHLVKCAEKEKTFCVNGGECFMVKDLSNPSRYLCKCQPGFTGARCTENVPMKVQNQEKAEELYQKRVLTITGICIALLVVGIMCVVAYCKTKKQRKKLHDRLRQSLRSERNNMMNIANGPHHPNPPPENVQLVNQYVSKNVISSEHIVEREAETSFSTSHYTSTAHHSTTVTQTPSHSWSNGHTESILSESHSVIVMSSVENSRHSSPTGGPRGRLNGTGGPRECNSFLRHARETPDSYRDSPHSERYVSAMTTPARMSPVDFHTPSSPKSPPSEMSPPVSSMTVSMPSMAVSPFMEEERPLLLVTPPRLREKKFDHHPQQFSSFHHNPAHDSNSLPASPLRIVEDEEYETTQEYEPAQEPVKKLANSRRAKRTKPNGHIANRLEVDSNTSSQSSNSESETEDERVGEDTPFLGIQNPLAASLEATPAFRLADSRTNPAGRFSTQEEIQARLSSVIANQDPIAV

As for `C=C[C@@H](OC)[C@H](OC(=O)Nc1ccc(SC)cc1)c1ccc(O)c(F)c1`, the composite z-score was 0.0213 in [1]; 0.5 in test [2]; -0.0024 in test [3]; 0.362 in [4]; -0.0166 in test [5]; 1.25 in [6]. Besides, the composite z-score in test [7] was 1.35; in [9], 0.2; in test [10] it was -0.069; in test [11], 1.56; in test [15], 2.58; in [17] it was -0.0654. Further, the composite z-score was 0.808 in test [18], 0.185 in [19] and -0.126 in test [20]. Besides, the z-score in test [8] was 3.87 (inactive); in test [12], 1.05 (inactive); in test [13], 0.123 (inactive); in test [14], 1.65 (inactive); in [16] it was 0.374 (inactive).

On to `O=C1OCCC=C[C@H]2OC34C=CCN(Cn5nnc6ccccc65)C(=O)[C@H]3N(CCCCCCO)C(=O)[C@@H]4C12` (stereo not given in full), for which the composite z-score is 0.603 in test [1]; 0.134 in test [2]; -0.129 in test [3]; -0.612 in [4]; -1.29 in test [5]; -0.207 in test [6]. For the same compound, the composite z-score is 1.11 in test [7]; -0.564 in test [9]; -0.134 in [10]; -0.0465 in test [11]; 0.529 in [15]; -0.0741 in [17]. Also, the composite z-score in test [18] is -1.09; in test [19], -0.36; in test [20] it was -0.354. Further, the z-score in test [8] is -0.229 (inactive); in test [12], 0.298 (inactive); in [13], 0.577 (inactive); in [14], 0.194 (inactive); in test [16] it was -0.369 (inactive).

For `COC(=O)[C@@]1(Cc2ccccc2)[C@@H]2C(=CC(=O)[C@H]2CC(=O)C(=O)N(C)C)CN1C(=O)c1ccccc1`, the composite z-score was 0.152 in [1]; -0.0069 in [2]; 0.305 in [3]; 1.21 in test [4]; 1.39 in [5]; 1.98 in test [6]. The composite z-score in [7] worked out at 1.32; in test [9], 0.962; in test [10], 0.113; in [11], 0.777; in test [15], 3.22; in test [17], 0.262. The composite z-score in test [18] was -0.434; in test [19] it was 1.06; in test [20] it was 0.156. Also, the z-score is -1.26 (inactive) in test [8]; -1.06 (inactive) in test [12]; 0.378 (inactive) in test [13]; -0.251 (inactive) in test [14]; 0.844 (inactive) in test [16].

Consider `CCOC(=O)C1CCCCN1` (stereo not given), for which the composite z-score turned out to be 0.267 in [1]; 0.0953 in [2]; 0.119 in test [3]; 0.989 in test [4]; 0.931 in test [5]; 0.153 in test [6]. The composite z-score is 0.765 in test [7]; 0.74 in test [9]; 1.96 in test [10]; 1.08 in [11]; 1.16 in [15]; 0.697 in test [17]. Further, the results for the composite z-score in test [18], in [19] and in [20] were 0.458, 0.738 and 0.641, respectively. Also, the z-score is -0.102 (inactive) in [8]; -0.0725 (inactive) in test [12]; 0.438 (inactive) in [13]; 0.363 (inactive) in test [14]; -0.0508 (inactive) in [16].

For `C=CCNC(=O)[C@H]1[C@@H]2C(=O)O[C@@H](c3ccccc3)[C@@H](c3ccccc3)N2[C@@H](c2ccc(O)cc2)[C@]12C(=O)Nc1ccc(C#CC3(O)CCCCCC3)cc12`, the composite z-score is 0.0935 in [1]; 1.01 in test [2]; -0.0293 in [3]; 0.254 in test [4]; -0.459 in test [5]; 0.865 in [6]. Also, the composite z-score was 0.718 in [7]; 0.168 in test [9]; 0.312 in [10]; 1.55 in [11]; 3.03 in test [15]; -0.0953 in test [17]. Moreover, the figures for the composite z-score in test [18], in test [19] and in test [20] were 1.09, 0.354 and -0.0896, respectively. Moreover, the z-score in test [8] was -0.246 (inactive); in test [12], -0.494 (inactive); in test [13] it was 0.369 (inactive); in [14], 0.335 (inactive); in test [16], -1.08 (inactive).

For the compound `O=C1O[C@H](c2ccccc2)[C@H](c2ccccc2)N2[C@H]1[C@@H](C(=O)O)[C@]1(C(=O)Nc3ccc(C#CC4=CCCCC4)cc31)[C@H]2c1ccc(O)cc1`, the composite z-score in test [1] was -0.261; in test [2], -0.208; in [3] it was -0.0899; in test [4], 0.728; in test [5] it was 0.769; in test [6], 0.92. Besides, the composite z-score in [7] is 1.13; in [9], 0.189; in test [10], -0.121; in test [11] it was 1.54; in [15], 2.65; in test [17] it was 0.0169. In addition, the composite z-score in test [18] was 0.653; in test [19], 0.966; in [20], -0.0353. Moreover, the z-score in [8] was -0.179 (inactive); in test [12], -0.206 (inactive); in [13], -0.113 (inactive); in test [14] it was -0.776 (inactive); in test [16] it was -0.911 (inactive).

For `C=CCOC(=O)[C@H]1[C@@H]2C(=O)O[C@@H](c3ccccc3)[C@@H](c3ccccc3)N2[C@@H](c2ccc(OCCOC(=O)[C@@H]3C[C@@H]4C(=O)N[C@@H](CCCCNC(C)=O)C(=O)N4[C@@H]3c3ccc(O)cc3)cc2)[C@]12C(=O)Nc1ccc(I)cc12`, the composite z-score in test [1] was -0.0041; in test [2] it was 0.689; in test [3], -0.0466; in [4] it was 0.892; in [5], 1.43; in [6] it was 1.23. Besides, the composite z-score in test [7] was 1.37; in test [9], 0.257; in test [10], -0.323; in [11], 1.52; in test [15], 1.88; in test [17], 0.0594. Besides, the figures for the composite z-score in [18], in test [19] and in test [20] were 1.19, 0.981 and 0.117, respectively. In addition, the z-score in test [8] is -0.553 (inactive); in [12], 1.29 (inactive); in test [13], 0.145 (inactive); in test [14] it was 4.21 (inactive); in test [16], -0.289 (inactive).

As for `COC(=O)[C@@]1(Cc2ccc(F)cc2)[C@H]2c3cc(C(=O)N(C)C)n(Cc4cc(F)cc5c4OCOC5)c3C[C@H]2CN1C(=O)c1ccccc1`, the composite z-score in test [1] was 0.149; in test [2], 0.199; in test [3], -0.0002; in test [4], 0.964; in test [5], 1.56; in test [6], 1.81. The composite z-score was 1.27 in test [7]; 1.03 in [9]; -0.319 in test [10]; 1.17 in [11]; 3.32 in [15]; 0.44 in test [17]. The composite z-score in test [18] was 0.378; in test [19], 1.04; in test [20] it was 0.118. The z-score in [8] was -1.82 (inactive); in test [12] it was -1.23 (inactive); in test [13], 0.446 (inactive); in test [14] it was 1.78 (inactive); in [16] it was -0.375 (inactive).

Consider `COCCOC(=O)N1C(=O)[C@@]2(c3cc(C#CC4(O)CCCCCC4)ccc31)[C@H](c1ccc(O)cc1)N1[C@H](c3ccccc3)[C@H](c3ccccc3)OC(=O)[C@H]1[C@@H]2C(=O)NC[C@H](O)c1ccccc1`, for which the composite z-score is -0.116 in test [1]; 0.556 in test [2]; -0.126 in [3]; 0.666 in test [4]; 1.29 in [5]; 0.463 in test [6]. The composite z-score worked out at 1.02 in [7]; 0.538 in test [9]; 0.176 in test [10]; 1.55 in [11]; 1.18 in [15]; 0.332 in test [17]. Moreover, the composite z-score in test [18] turned out to be 1.78; in test [19], 1.06; in test [20], 0.22. Also, the z-score in [8] is 0.69 (inactive); in [12] it was 0.0316 (inactive); in test [13], -0.312 (inactive); in test [14], 0.939 (inactive); in test [16], -0.639 (inactive).
